High-throughput results from PubChem BioAssay.
KinaseGlo FLuc = Counterscreen for Luciferase (Kinase-Glo TM) Inhibition. Kinase-Glo luciferase, ATP luminescence, 8 min. Potency, µM (highest dose often 38.3 µM), without a hit: at the highest dose activity change, negative = inhibition, usual class: inhibitors. 200,000 tested, 0.28% active. AID 1379, 2008; active means well fitted inhibition curve with a large enough effect; inconclusive means small, poorly fitted or top-dose-only effect; further: potency means the concentration at half of the fitted maximal effect; nearly all actives have a fitted effect of over 60% in size
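Compound is pinned into ATP-containing buffer (10 uM ATP, imidazole pH 7.2, 7 mM MgCl2). Kinase-Glo luciferase reagent is then added. Light output is recorded following an 8-min room-temperature incubation.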
PNC assembly inh = High Content Assay for Compounds that inhibit the Assembly of the Perinucleolar Compartment; activity change (PNC), negative = inhibition, % at 10 µM; 140,000 tested, 3.1% active; PC3M PTB-GFP, PNC prevalence imaging, 16 h; hits give low values;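 active means readout at or below -70, meaning at least 70% loss of cells showing the perinucleolar compartment, a nuclear body marking cancer cells; inconclusive means readout between -30 and a set limit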;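 further: plate controls were DMSO wells for no effect and camptothecin positive control wells for full effect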
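Compounds are pinned in duplicate onto adhered PC3M cells stably expressing GFP-tagged PTB and incubated 16 h at 37 C. Cells are then fixed, nuclei stained with Hoechst, and PNC-positive cells counted.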
ALDH1A1 block = qHTS Assay for Inhibitors of Aldehyde Dehydrogenase 1 (ALDH1A1) | Aldehyde dehydrogenase 1A1 (Homo sapiens), P00352 | Purified ALDH1A1, NADH fluorescence, propionaldehyde substrate | Potency, µM (series often up to 75.3 µM), for the others: at the top dose activity, negative = inhibition, usual class: inhibitors | 220,000 tested, 7.3% active | AID 1030, 2008;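 further: potency means the concentration at half of the fitted maximal effect; plate controls were no enzyme wells and a reference inhibitor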
Target sequence (P00352 whole entry, looked up): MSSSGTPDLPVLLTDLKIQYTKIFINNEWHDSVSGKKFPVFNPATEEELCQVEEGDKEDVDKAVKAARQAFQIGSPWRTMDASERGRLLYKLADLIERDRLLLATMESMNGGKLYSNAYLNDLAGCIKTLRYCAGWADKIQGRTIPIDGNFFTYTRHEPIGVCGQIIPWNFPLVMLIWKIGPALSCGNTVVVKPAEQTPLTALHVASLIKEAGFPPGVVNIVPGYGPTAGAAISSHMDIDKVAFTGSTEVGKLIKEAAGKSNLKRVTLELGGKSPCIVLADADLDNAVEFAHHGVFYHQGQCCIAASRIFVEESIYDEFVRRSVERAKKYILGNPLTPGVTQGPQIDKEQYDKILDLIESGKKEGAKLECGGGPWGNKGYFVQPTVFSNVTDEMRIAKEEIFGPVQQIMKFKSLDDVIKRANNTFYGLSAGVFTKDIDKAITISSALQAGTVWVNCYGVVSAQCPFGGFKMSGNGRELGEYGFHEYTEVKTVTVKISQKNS
HPGD block = qHTS Assay for Inhibitors of HPGD (15-Hydroxyprostaglandin Dehydrogenase). 15-hydroxyprostaglandin dehydrogenase [NAD(+)] (Homo sapiens), P15428. purified HPGD, NADH fluorescence kinetic, PGE2 substrate. Potency, µM, for the others: top-dose activity change, negative = inhibition, hits mostly inhibitors. 150,000 tested, 4.3% active; further: potency means the concentration at half of the fitted maximal effect
Target sequence (P15428 whole entry, looked up): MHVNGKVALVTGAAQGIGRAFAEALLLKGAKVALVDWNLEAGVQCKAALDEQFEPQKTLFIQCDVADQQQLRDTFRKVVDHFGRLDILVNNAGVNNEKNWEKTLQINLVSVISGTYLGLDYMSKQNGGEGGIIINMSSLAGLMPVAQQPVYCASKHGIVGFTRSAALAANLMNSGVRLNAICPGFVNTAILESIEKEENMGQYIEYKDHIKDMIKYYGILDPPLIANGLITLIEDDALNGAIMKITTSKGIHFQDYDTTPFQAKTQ
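NADH formation kinetics: reaction with 30 uM PGE2 and 1 mM NAD+ (final), 20 nM enzyme, Tris-HCl pH 8 with Tween 20, after 15 min compound preincubation at room temperature. Fluorescence change, last versus first of five reads.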
Lamin A splicing = qHTS Assay for Modulators of Lamin A Splicing | HeLa LMNA splicing GFP/RFP minigene ratio, 48 h | Potency, µM (highest dose often 46.1 µM), for the others: at the top dose ratio change, negative = inhibition, actives largely listed as inhibitors | 200,000 tested, 0.01% active | AID 1487, 2009; active means well fitted inhibition curve with a large enough effect in the signal ratio, with a control signal flat, not every such curve was filed as active; inconclusive means small, poorly fitted or top-dose-only effect, or effect the other way, or a change in a side signal; the % refers to the signal ratio; further: potency means the concentration at half of the fitted maximal effect
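Read-out is the ratio of GFP to DsRed2 object intensity, acquired by 488 nm laser-scanning cytometry on HeLa lamin A-EGFP minigene reporter cells. Compound incubation 48 hrs at 37 °C in Opti-MEM with 2% FBS; DMSO 0.5% final.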
Starred values were filed as active, the others as inactive; ? = inconclusive; . = no result shown; [ ] = dose if it differs, or a comment. In the library only some 10% were active in any assay of this set; here they are far more common. Unless noted, the call rests on the fitted dose curve; in most records, active means well fitted inhibition curve with a large enough effect (not every such curve was filed as active); inconclusive means small, poorly fitted or top-dose-only effect, or another doubt; inactive means no such curve, though single readings can be large or run the other way. Unless noted, on the % scale 0 is the no-effect control and ±100 the full control effect.

SMILES | KinaseGlo FLuc | PNC assembly inh | ALDH1A1 block | HPGD block | Lamin A splicing
O=C1c2cccnc2C(O)N1Cc1ccccc1 (stereo not drawn) | 5% | 0 | 2% | 0% | -9%
COc1ccc2c(c1)c(CC(=O)O)c(C)n2Cc1ccc(Cl)cc1 | -12% | . | 25µM* | -17% | ?
COc1ccc(CCN2C(=NC(=O)CC(C)C)SC3CS(=O)(=O)CC32)cc1 (stereo not drawn) | -4% | ? | ? | 0% | -7%
Cc1cccc(NC(=O)CN2CCN(CC(=O)Nc3cccc(C)c3)CC2)c1 | 1% | ? | 20µM* | -2% | 4%
COc1ccccc1-c1nccc(Nc2ccc(F)cc2)n1 | . | . | -7% | . | ?
COc1ccccc1CCNCc1ccc(OC)c(OCc2ccccc2)c1 | -2% | ? | -12% | -9% | ?
Cc1c(C(=O)N2CCC(C)CC2)c(S(=O)(=O)N2CCN(c3cccc(Cl)c3)CC2)c(C)n1C | . | . | . | . | 6%[46 µM]
COC(=O)NC(c1ccccc1)[C@@]1(C(=O)OC)CCCC1=O (stereo partly drawn) | . | . | 12%[13.5 µM] | . | .
CC(C)c1ccc(S(=O)(=O)N2CCN(C(=O)c3ccco3)CC2)cc1 | -1% | . | ? | . | ?
CC(=O)Nc1ccc(NS(=O)(=O)c2ccc3[nH]c4c(c3c2)CCCCC4)cc1 | . | . | . | . | -14%[46 µM]
CC(C)Oc1ccccc1C1CC(=O)Nc2cc3c(cc21)OCO3 (stereo not drawn) | -6% | -81* | 0% | -5% | ?
CC1CCC(NC(=O)c2ccc(CNc3c(NC4CCCCC4)c(=O)c3=O)cc2)CC1 (stereo not drawn) | -1% | 23 | ? | ? | -1%
O=c1[nH]c(=O)c2nc(Br)n(C3OC(CO)C(O)C3O)c2[nH]1 (stereo not drawn) | -5% | . | 9% | -7% | -5%
S=c1[nH]ncn1/N=C/c1cccc(Oc2ccccc2)c1 | 2% | 24 | 18µM* | 10µM* | -3%
Cc1cc(=O)oc2cc(OCC(=O)NCc3ccco3)ccc12 | -2% | -100* | ? | ? | 3%
CCOC(=O)/C(C#N)=C1/C=CN(C)C=N1 | -2% | 7 | 14µM* | 25µM* | 5%
CNC(=S)N1N=C(c2ccc(C)cc2)CC1c1ccc(N(C)C)cc1 (stereo not drawn) | -1% | . | 25µM* | . | .
CN1CCN(C(c2cccs2)c2nnnn2Cc2ccc(F)cc2)CC1 (stereo not drawn) | 1% | . | ? | . | .
Cc1ccc(C(=O)CC2(O)C(=O)N(Cc3ccccc3)c3ccccc32)o1 (stereo not drawn) | 1% | 44 | 0.71µM* | -12% | -1%
COc1cccc(Cn2c(=O)cnc3cnc(N(C)C)nc32)c1 | . | . | ? | . | -9%
Nc1nc(=S)c2[nH]cnc2[nH]1 | 1% | . | ? | 35µM* | .
O=C(CCl)Nc1ccccc1Sc1ccc(Cl)cc1 | -1% | 25 | 4µM* | -11% | ?
CCN(CC)CCNC(CC(=O)Nc1ccc(Cl)cc1Cl)C(=O)O (stereo not drawn) | 1% | -26 | 7.1µM* | 6% | 4%
CC(C)NC(=O)c1ccc(COCC(F)(F)C(F)F)cc1 | -2% | -5 | 3% | -20% | 9%
O=C(/C=C/c1ccccc1)N1CCC(Cc2ccccc2)CC1 | . | -3 | 6% | . | ?
SMILES | KinaseGlo FLuc | PNC assembly inh | ALDH1A1 block | HPGD block | Lamin A splicing
COc1ccc(C)cc1NC(=O)C1CCC(CNc2c(N3CCOCC3)c(=O)c2=O)CC1 (stereo not drawn) | -1% | 0 | 4% | -15% | -12%
NS(=O)(=O)c1ccc(Cc2ncc(C(F)(F)F)cc2Cl)s1 | -2% | 11 | 0% | -4% | -10%
O=C(NCc1cccnc1)c1cc(S(=O)(=O)N2CCCCC2)ccc1Cl | -1% | 62 | 20µM* | -7% | -9%
CC1=CN2C(=N)/C(=C/c3cn(CCCOc4ccccc4C)c4ccccc34)C(=O)N=C2S1 | -4% | -24 | ? | ? | 3%
Cc1ccc(NC(=O)Cn2nnc(-c3ccccc3-n3cnnn3)n2)c(C)c1 | -4% | . | -5% | . | .
COC(=O)C1Cc2c([nH]c3ccccc23)C(C)N1 (stereo not drawn) | 0% | -91* | 1% | -6% | -10%
COc1ccc(OC)c(NC(=O)C2CCN(Cc3cnn(-c4ccccc4)c3-n3cccc3)CC2)c1 | -5% | -88* | 5% | -19% | ?
O=C(CSc1nc(=O)[nH]c2c1CCCC2)NCc1ccccc1 | . | . | . | . | -5%[46 µM]
N#CCCn1c(=O)c(-c2cccs2)nc2cnc(OCc3ccccc3)nc21 | 0% | . | ? | ? | .
Cc1ccc(S(=O)(=O)N(Cc2cc3ccccc3[nH]c2=O)c2cccc(C)c2)cc1 | . | . | -15% | . | .
O=c1c(-c2ccccc2)nc2cnc(N3CCOCC3)nc2n1CCc1ccccc1 | . | . | ? | . | -8%
CC(=O)[C@@H]1[C@@H]2C(=O)N(c3ccc(F)c(Cl)c3)C(=O)[C@@H]2C2c3ccccc3C=CN21 (stereo partly drawn) | 2% | 53 | 25µM* | 22µM* | -6%
COCCn1c(=O)c(-c2cccs2)nc2cnc(OCc3ccccc3)nc21 | -4% | . | ? | ? | .
CC1(c2ccccc2)CC(C)(C)N2C(=O)C(=O)c3cccc1c32 (stereo not drawn) | 2% | . | 0.5µM* | . | -20%[46 µM]
O=C(Nc1nc(=S)ss1)c1c(F)cccc1F | 0% | -27 | 22µM* | ? | 4%
COC(=O)c1ccc(CSc2nc(-c3ccccc3)cs2)o1 | -3% | 15 | -4% | -28% | 1%
CS/C(=N\S(=O)(=O)c1cccs1)NC(=O)CSc1nc2ccccc2s1 | -3% | 14 | 28µM* | 25µM* | -7%
Cc1cc2c(ncn2C)c(NS(=O)(=O)c2cc(Cl)ccc2Cl)c1C | 2% | ? | 9% | 1% | -7%
COCCCNCCCOc1ccc(C(C)(C)c2ccccc2)cc1 | -2% | -107* | ? | -2% | ?
O=C(Cl)c1cccc([N+](=O)[O-])c1 | . | . | 11µM* | -6% | .
CCOC(=O)CNC(=O)CSc1nnc(-c2ccc(OC)cc2)n1CC | -1% | -1 | 5% | 0% | -13%
Cc1cccc(NC(=O)CCc2ccc(C)o2)c1 | -5% | -80* | -10% | -20% | 0%
Cn1c(=O)c(-c2cccc(C#N)c2)nc2cnc(Oc3ccccc3)nc21 | . | . | ? | . | 6%
Fc1ccc(-c2nnc3sc(C4COc5ccccc5O4)nn23)cc1 (stereo not drawn) | -2% | -27 | 1% | 28µM* | ?
CC(=O)N1CCN(c2ccc(NC(=S)NC(=O)COc3ccc(C(C)(C)C)cc3)cc2)CC1 | 1% | 34 | 19µM* | -10% | ?
CCSC1=C(C#N)C(c2ccc(OC)c(OC)c2)CC(=O)N1 (stereo not drawn) | -2% | ? | -7% | 2% | -4%
CCOCCCn1c(SCC(=O)Nc2ccc(C)cc2)nc2ccccc2c1=O | . | . | . | . | 4%[46 µM]
O=C(CCc1ccccc1)N(Cc1cccnc1)c1nc2ccc(F)cc2s1 | . | . | . | . | -19%[46 µM]
